In the library only some 2.8% were active in any assay of this set; here they are far more common.
POLB inh: inhibitors of human DNA polymerase beta; Pol beta primer extension/strand displacement, fluorescence kinetic; Potency, µM (top dose mostly 114 µM), inactives show top-dose activity change, negative = inhibition, actives largely listed as inhibitors; hit rate 1.3% among 340,000; also: potency is read from the fitted curve at half-maximal effect; % is scaled to controls: 0 for no effect and ±100 for the full control effect
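Human Pol beta at 10 nM; strand-displacement substrate 50 nM final. Compound exposure 15 min at room temperature before start, reaction 10 min at room temperature.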
Pol iota inh: inhibitors of human DNA polymerase iota; Pol iota fluorescent replication assay, 10 min; Potency, µM (top dose mostly 115 µM), inactives show at the top dose activity, negative = inhibition, hits mostly inhibitors; hit rate 1% among 390,000; also: potency is read from the fitted curve at half-maximal effect
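Pol iota at 10 nM preincubated 15 min with compounds at room temperature; reaction started with fluorescent substrate, 50 nM final. Fluorescence read kinetically at 0 and 10 min; buffer-only wells as negative control.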
Pol kappa inh: DNA polymerase kappa (human) inhibition; Q9UBT6; purified Pol kappa, fluorescent DNA synthesis assay, 10 min; Potency, µM (doses to about 107 µM), inactives show at the highest dose activity, negative = inhibition, hits mostly inhibitors; hit rate 0.53% among 400,000; also: potency is read from the fitted curve at half-maximal effect; % is scaled to controls: 0 for no effect and ±100 for the full control effect
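Kinetic fluorescence screen: compound preincubated 15 min RT with 10 nM enzyme; 50 nM substrate (final) initiates; reads at 0/10 min.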
Pol eta inh: blocks human DNA polymerase eta activity. Potency, µM (series often up to 114 µM), for inactives: at the top dose activity change, negative = inhibition, usual class: inhibitors. hit rate 1.2% among 390,000. Q9Y253. AID 588591. recombinant Pol eta, fluorescent DNA replication assay; also: potency is read from the fitted curve at half-maximal effect; % is scaled to controls: 0 for no effect and ±100 for the full control effect
Target sequence (Q9Y253 whole entry, looked up): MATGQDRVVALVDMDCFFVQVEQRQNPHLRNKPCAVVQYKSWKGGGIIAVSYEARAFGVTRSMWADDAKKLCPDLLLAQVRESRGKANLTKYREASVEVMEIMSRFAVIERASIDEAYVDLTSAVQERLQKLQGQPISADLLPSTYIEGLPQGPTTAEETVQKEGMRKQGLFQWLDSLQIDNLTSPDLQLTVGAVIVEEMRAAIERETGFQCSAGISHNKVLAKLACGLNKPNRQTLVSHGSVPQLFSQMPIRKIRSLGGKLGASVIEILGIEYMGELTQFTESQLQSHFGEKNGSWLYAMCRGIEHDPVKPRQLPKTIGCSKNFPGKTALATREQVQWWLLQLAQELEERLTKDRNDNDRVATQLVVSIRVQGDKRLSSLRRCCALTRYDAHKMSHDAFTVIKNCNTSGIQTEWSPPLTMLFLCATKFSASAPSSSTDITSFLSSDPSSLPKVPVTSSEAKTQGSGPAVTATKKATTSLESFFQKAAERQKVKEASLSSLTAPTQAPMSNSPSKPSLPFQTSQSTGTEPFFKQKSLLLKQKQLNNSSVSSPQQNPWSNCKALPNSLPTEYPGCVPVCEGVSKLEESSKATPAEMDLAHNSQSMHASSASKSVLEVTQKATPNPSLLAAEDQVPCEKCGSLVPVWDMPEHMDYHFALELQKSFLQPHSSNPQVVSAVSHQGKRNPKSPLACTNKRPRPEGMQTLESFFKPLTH
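Pol eta at 10 nM preincubated with compounds 15 min at room temperature; reaction started with fluorescent substrate (50 nM final) and read kinetically at 0 and 10 min.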
WRN inhibitor: blocks human WRN helicase | Q14191 | hit rate 0.46% among 360,000 | WRN helicase unwinding, fluorescent forked duplex, kinetic | Potency, µM (series often up to 114 µM), for inactives: top-dose activity change, negative = inhibition, hits mostly inhibitors; also: potency is read from the fitted curve at half-maximal effect; % is scaled to controls: 0 for no effect and ±100 for the full control effect; nearly all actives have a fitted effect of over 55% in size
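WRN at 20 nM final preincubated with compound 15 min at room temperature; reaction started with 100 nM fluorophore/quencher forked duplex oligonucleotide and 2 mM ATP final. Unwinding followed kinetically by red fluorescence (ex 525, em 598 nm).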
PI5P4Ka inh: PI5P4K alpha (human) kinase inhibition. AID 652105. max response, %. PI5P4Kalpha enzyme, ADP-Glo luminescence, 60 min; hits give low values. hit rate 1.2% among 330,000; active = max response of -50% or lower; inconclusive = between -30% and -50%; inactive = -30% or higher; also: value at the top dose of about 77 µM; % is scaled to controls: 0 for no effect and ±100 for the full control effect
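Luminescence from ADP-Glo served as readout of PI5P4Kalpha activity in a qHTS format. Reaction: enzyme, substrate, compound, ATP at 5 microM final, 60 min at RT.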
ADP-Glo counter: ADP-Glo luciferase interference, PI5P4K counter-screen; shares compounds with PI5P4Ka inh; ADP-Glo detection counter-screen, luciferase luminescence, no enzyme; Potency, µM (titrated, usually from 76.9 µM), for inactives: at the highest dose activity change, negative = inhibition, usual class: inhibitors; 1,100 tested, under 10 active; AID 743285
An asterisk follows results filed as active; ? = inconclusive; / = no result shown; [ ] = remark or other dose. Unless noted, calls follow the shape of the dose curve; as a rule, active = well fitted curve in the direction sought with a large enough effect; inconclusive = small, poorly fitted or top-dose-only effect, or another doubt; inactive = no such curve, though single readings can be large; an effect the other way counts as inactive or inconclusive.

SMILES	POLB inh	Pol iota inh	Pol kappa inh	Pol eta inh	WRN inhibitor	PI5P4Ka inh	ADP-Glo counter
Clc1ccc2nc(-c3ccco3)c(Cc3ccsc3)n2c1	/	/	/	/	-19.4%	-66.2*	-2.0%
CCN(C(=O)CCS(=O)(=O)c1cc(Br)cc2c1N(C(=O)C1CC1)CC2)c1cccc(C)c1	-17.7%	-6.9%	0.0%	-6.7%	/	/	/
CC1CC(C)CN(C(=O)CN2C(=O)NC(c3ccccc3)(c3ccccc3)C2=O)C1 (stereo not drawn)	/	13.8%	-1.9%	-18.5%	-0.4%	4.3	/
O=C(NCCCc1ccccc1)c1cc(COc2ccc(F)cc2Cl)on1	-7.4%	27.9%	-3.7%	-10.2%	-4.2%	4.5	/
CC(=O)N1CCN(S(=O)(=O)c2cccc(C(=O)Nc3ccc(F)c(F)c3)c2)CC1	8.2%	?	?	-97.7%	-7.5%	-19.0	-0.5%
O=C(O)c1ccc(Nc2nc3ccccc3nc2NS(=O)(=O)c2cccs2)cc1	14.5%	?	?	10.1%	0.3%	?	-8.0%
CC(=O)Oc1ccc(C(=O)Nc2cccc(C(=O)c3ccc(C)c(C)c3)c2)cc1	9.7%	14.5%	-16.0%	-28.1%	-12.4%	-57.3*	-7.4%
CCc1ccccc1N1CSC2=C(C#N)C(c3ccccc3F)CC(=O)N2C1 (stereo not drawn)	-26.7%	-7.8%	-5.7%	-7.5%	-1.5%	-60.0*	-7.9%
CN(Cc1cnccn1)C(=O)C1CCC(=O)N(CCc2ccc(Cl)cc2)C1 (stereo not drawn)	41.6%	?	-5.0%	-15.7%	-3.6%	3.7	/
O=c1cc(-c2ccccc2)[nH]n1-c1nc2ccccc2[nH]1	?	3.4%	-8.8%	-4.7%	-6.4%	-76.3*	2.2%
COc1ccc(OCC(=O)NCc2nc(-c3ccccc3)no2)cc1	/	42.5%	-0.8%	?	-8.2%	-57.6*	3.3%
Cc1nc(NC(N)=S)sc1C(=O)Nc1ccccc1	1.4%	12.6%	-4.7%	-14.1%	2.4%	/	/
COc1ccc(-c2cc(C(F)F)n3ncc(C(=O)n4ccnc4C)c3n2)cc1	-28.7%	-22.3%	-3.4%	-18.0%	-2.7%	-25.7	2.8%
Oc1cccc(-c2sc3ccccc3c2-c2ccc(OCCN3CCCCC3)cc2)c1	/	/	/	/	-0.3%	0.0	/
O=C1Nc2cc(C(=O)NCCCN3CCOCC3)ccc2S/C1=C/c1ccccc1F	6.3%	10.4%	11.3%	5.9%	6.2%	-2.9	/
COc1ccc2nc(-c3ccco3)c(-c3ccco3)nc2c1	22.4µM*	?	?	3.16µM*	44.7µM*	-57.9*	-3.2%
CC1CCCC(C)N1S(=O)(=O)c1ccc(Cl)cc1 (stereo not drawn)	34.4%	-6.7%	0.0%	-13.5%	-1.7%	2.1	/
NC(=O)c1ccc(-n2c(CCC(=O)O)ccc2-c2cccs2)cc1	10.5%	99.5%	-43.7%	-7.6%	-5.8%	-80.2*	2.2%
CCc1ccc(CNc2ncnc3onc(-c4ccc(Cl)cc4)c23)cc1	7.8%	33.1%	-22.8%	-22.2%	/	/	/
Cc1cc(Br)cn2c(Cc3ccsc3)c(-c3ccco3)nc12	/	/	/	/	?	-90.1*	-2.1%
C=CCn1c(SCC(=O)NCC2CCCO2)nnc1-c1ccncc1 (stereo not drawn)	/	5.5%	-6.2%	-9.6%	-1.4%	1.0	/
O=C(O)Cc1nc(-c2cccnc2)sc1-c1ccc(Br)cc1	1.4%	?	-21.6%	-10.2%	-28.0%	-61.3*	-7.0%
Cc1ccc(-n2ncc3c(=O)[nH]c(SCC(=O)NCC4CCCO4)nc32)cc1 (stereo not drawn)	/	-6.5%	-0.1%	-2.9%	8.1%	-1.2	/
Cc1ccc(S(=O)(=O)CCCS(=O)(=O)c2ccc(C)cc2)cc1	18.4%	40.7%	-12.5%	5.8%	-4.0%	1.8	/
CCCCC1(C)Cc2ccccc2C(=S)N1 (stereo not drawn)	3.3%	1.3%	-1.1%	-7.4%	-2.8%	/	/
SMILES	POLB inh	Pol iota inh	Pol kappa inh	Pol eta inh	WRN inhibitor	PI5P4Ka inh	ADP-Glo counter
CCOc1ccc(C(NC(=O)CC)c2c(O)ccc3ccccc23)cc1 (stereo not drawn)	0.4%	-15.1%	-4.4%	-9.9%	1.1%	3.3	/
O=c1[nH]c(Nc2ccccn2)cc2ccccc12	/	?	-5.1%	?	-5.5%	3.2	/
CC(C)NC(=O)N1c2ccccc2Sc2ccccc21	0.7%	183.6%	1.2%	-19.5%	3.8%	-60.4*	-1.0%
COc1ccc2[nH]c(=O)c(CN(Cc3nnnn3Cc3ccco3)C3CCCCC3)cc2c1	28.2µM*	20µM*	35.5µM*	-8.3%	?	-59.1*	-4.1%
CC(C)C(=O)Nc1nnc(NC(=S)Nc2ccccc2)s1	30.7%	96.0%	6.8%	-22.1%	-3.1%	-55.9*	-8.5%
Cc1nc2c(nnn2Cc2ccccc2)c(=O)[nH]1	0.5%	-9.9%	-26.3%	0.2%	?	-87.7*	1.7%
O=S(=O)(NCCC1=CCCCC1)c1cccc(S(=O)(=O)N2CCOCC2)c1	2.1%	-11.3%	-17.9%	-9.6%	-27.5%	-62.5*	-1.6%
Cc1nc(NC(=O)c2ccccc2)sc1-c1cc(C(=O)N2CCOCC2)nn1Cc1ccccc1	/	/	/	-4.7%	5.9%	-54.8*	-1.6%
CCc1ccccc1NC(=O)CCS(=O)(=O)c1cccc2nonc12	-10.2%	-12.3%	-4.4%	1.7%	/	/	/
COc1ccc(NC(=O)c2cc(-c3ccc(C)o3)nc3ccccc23)c(OC)c1	/	-23.1%	-8.9%	-17.5%	-3.9%	-26.5	/
Cc1csc(NC(=O)CSc2nc3sc(C)c(C)c3c(=O)[nH]2)n1	?	?	-29.4%	1.0%	-17.6%	-57.3*	-0.6%
COc1ccc(N2CSC3=C(C#N)C(c4cccc(OC)c4OC)CC(=O)N3C2)cc1 (stereo not drawn)	0.8%	56.5%	-10.3%	7.7%	6.1%	-50.6*	-14.1%
CCc1cc(=O)[nH]c(-n2[nH]c(-c3ccccc3)cc2=O)n1	19.5%	?	-6.7%	-11.1%	-4.7%	-3.2	/
CC(C)NC(=O)c1onc(CSc2ccccc2F)c1C(=O)O	-0.3%	?	-5.5%	-0.6%	2.7%	-65.5*	0.3%
CCOC(=O)C1=C(COC(=O)c2ccc([N+](=O)[O-])o2)NC(=O)NC1C (stereo not drawn)	/	?	-23.2%	?	9.5%	0.0	/
CC1=NN(c2ccc(C(=O)O)cc2)C(=O)CC1	?	41.4%	0.8%	-15.7%	-7.0%	0.6	/
Cc1ccc(S(=O)(=O)N2CCN(Cc3nc4ccc(C)cc4o3)CC2)c(C)c1	-4.5%	-5.3%	-11.1%[60.1 µM]	-6.6%	/	/	/

Screening data (PubChem)
